From PubChem BioAssay (Tox21) come the findings set out here.

Values joined by “and” are separate entries in the source; they are usually repeats but may differ in a detail not shown here. Equal values may be shown once. Inconclusive results are not listed. Where a structure was tested more than once in an assay, its records may differ in their call. Active and inactive are the calls of the source. Unless noted, calls come from the whole dose curve; as a rule, active = well fitted curve in the direction sought with a large enough effect in the repeat runs; inconclusive = weak or mixed curves; inactive = no such curve, though single readings can be large; an effect the other way counts as inactive or inconclusive.

The target in assay [1] is Retinoic acid receptor RXR-alpha (Homo sapiens) (UniProt P19793). As to the kind of experiment: qHTS assay to identify small molecule agonists of the RXR signaling pathway (AID 1159527; calls by dose curve; note: nearly all actives have a fitted effect of over 35% in size; note: potency is the fitted concentration of half-maximal effect). The settings on record: HEK293T RXRa-UAS-bla, beta-lactamase ratio, 16 h; series mostly up to 76.8 µM. The method, boiled down: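 Beta-lactamase reporter assay, agonist format. Engineered HEK 293T line, charcoal-stripped FBS at 2%, overnight (16 hr) exposure, fluorescence at 460 and 530 nm after 405 nm excitation.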
Background: In qHTS, concentration-response curves come from the screen itself.

Assay [2] is described as follows: qHTS assay to identify small molecule agonists of the RXR signaling pathway - cell viability counter screen (AID 1159529). Note: nearly all actives have a fitted effect of over 50% in size. The following applies: RXR-alpha-bla HEK293T viability, CellTiter-Glo, 16 h; series mostly up to 76.8 µM. The method, boiled down: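 Same-well viability check after the LiveBLAzer FRET read: CellTiter-Glo added, luminescence measured after 30 min at room temperature. Reporter HEK 293T cells had been treated with compounds for 16 hr following a 5 hr preincubation.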

Assay [3] is described as follows: qHTS assay to identify small molecule antagonists of the retinoic acid receptor (RAR) signaling pathway (AID 1159552; note: nearly all actives have a fitted effect of over 50% in size). The following applies: C3RL4 RARE luciferase reporter, retinol-stimulated, 6 h; series mostly up to 92.4 µM. The method, boiled down: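 Readout: luciferase luminescence, 30 min post-reagent at RT. Setup: C3RL4 RARE reporter cells, compounds plus retinol 1 uM final, 6 hr incubation at 37 C and 5% CO2.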

Assay [4] is described as follows: qHTS assay to identify small molecule agonists of the retinoic acid receptor (RAR) signaling pathway (AID 1159553). Note: potency is the fitted concentration of half-maximal effect. The settings on record: C3RL4 RARE luciferase reporter, agonist, 6 h; series mostly up to 73.3 µM. The method, boiled down:
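Compounds dissolved in DMSO were pinned onto C3RL4 cells seeded the previous day, and plates were held 6 hr at 37 C. RARE-driven luciferase output was then read by luminescence.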

Assay [5] is described as follows: qHTS assay to identify small molecule antagonists of the estrogen related receptor (ERR) signaling pathway - cell viability counter screen (AID 1224818).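 Note: viability measured after 17.5 h of compound exposure.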 The settings on record: ERR reporter cell line viability counter screen; series mostly up to 46.1 µM. The procedure, abridged:
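Cytotoxicity check run alongside the ERR antagonist screen: cells exposed to test compounds 17.5 h at 37 C, viability taken as CellTiter-Fluor fluorescence intensity.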

Assay [6] is described as follows: qHTS assay to identify small molecule antagonists of the estrogen related receptor signaling pathway with the pleiotropic PPARgamma coactivator (PGC) cell viability counter screen (AID 1224822;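 note: viability read after 17.5 h compound exposure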). The following applies: ERR/PGC reporter cell line viability counter screen; series mostly up to 46.1 µM. The procedure, abridged:
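Viable cell signal (CellTiter-Fluor, 30 min, 37 C/5% CO2) was measured in PGC/ERR cells after a 17.5 h compound incubation.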

Assay [7] is described as follows: qHTS assay to identify small molecule antagonists of the retinoid acid receptor (RAR) signaling pathway - cell viability counter screen (AID 1159551). Note: nearly all actives have a fitted effect of over 35% in size. The following applies: C3RL4 cells viability, ATP luminescence (CellTiter-Glo), 6 h; series mostly up to 92.4 µM. The procedure, abridged:
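Viability of C3RL4 cells is quantified from ATP by luminescence after 6 h treatment at 37 C with compounds and 1 uM retinol.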

The nature of assay [8]: qHTS assay to identify small molecule antagonists of the estrogen related receptor (ERR) signaling pathway (AID 1224819; note: nearly all actives have a fitted effect of over 50% in size). The settings on record: ERR reporter cell line, luciferase inhibition; series mostly up to 46.1 µM. The procedure, abridged: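 ERR reporter cells were plated at 2,000 cells/well and left 6 h at 37 C/5% CO2 before pin-tool transfer of compounds in DMSO. After 18 h at 37 C, One-Glo was added and luminescence was read 30 min later at room temperature.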

The nature of assay [9]: qHTS assay to identify small molecule agonists of the estrogen related receptor (ERR) signaling pathway (AID 1224820). The following applies: ERR reporter cell line, luciferase agonist mode; series mostly up to 46.1 µM. The method, boiled down: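 After 6 h plating (2,000 cells/well) and 18 h compound treatment at 37 C, ERR cells were lysed with One-Glo and luminescence read after 30 min at room temperature.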

For assay [10], the system named is estrogen-related receptor alpha (ERRalpha) with PGC-1alpha coactivator, human. As to the kind of experiment: qHTS assay to identify small molecule antagonists of the estrogen related receptor signaling pathway with the pleiotropic PPARgamma coactivator (PGC) (AID 1224821; calls by dose curve;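 note: lower luminescence signal means antagonism of PGC/ERR signalling; nearly all actives have a fitted effect of over 50% in size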). The following applies: ERR/PGC reporter cell line, luciferase, antagonist mode; series mostly up to 46.1 µM. The method, boiled down:
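Luminescence from One-Glo luciferase reagent (30 min, room temperature) measured after 18 h compound treatment at 37 °C. Cells carry the PGC/ERR reporter and were seeded 6 h prior to dosing.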

Chain of Retinoic acid receptor RXR-alpha (Homo sapiens) (P19793 whole entry, looked up): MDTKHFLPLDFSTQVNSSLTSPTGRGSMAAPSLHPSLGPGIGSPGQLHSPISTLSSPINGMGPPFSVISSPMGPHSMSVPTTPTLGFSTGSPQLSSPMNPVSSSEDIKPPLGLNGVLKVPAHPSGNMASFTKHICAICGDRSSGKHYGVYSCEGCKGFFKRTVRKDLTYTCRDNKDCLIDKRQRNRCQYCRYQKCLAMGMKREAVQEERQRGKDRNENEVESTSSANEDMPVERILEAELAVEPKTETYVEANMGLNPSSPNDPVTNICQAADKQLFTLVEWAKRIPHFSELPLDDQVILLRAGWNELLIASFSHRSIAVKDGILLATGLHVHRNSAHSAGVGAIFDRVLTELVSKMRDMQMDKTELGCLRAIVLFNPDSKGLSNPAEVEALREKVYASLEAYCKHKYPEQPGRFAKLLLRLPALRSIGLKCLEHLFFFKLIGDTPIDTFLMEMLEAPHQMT

Regarding `CC(=O)c1ccc(S(=O)(=O)NC(=O)NC2CCCCC2)cc1`, the Potency entry in assay [1], in assay [2], in assay [3] and in assay [4] was “inactive” throughout. Further, the call in assay [5] and in assay [6] was inactive.
With `CC(C)(C)CC(C)(C)c1ccc(O)c(-n2nc3ccccc3n2)c1`, in assay [7], the compound was called inactive. Besides, the Potency entry in [3] and in assay [4] was “inactive” throughout.
Consider `C=CCOC(=O)CC(C)C`, for which the Potency entry in [1], in [2], in assay [3] and in assay [4] was “inactive” each time.
For `C#C[C@]1(O)CC[C@H]2[C@@H]3CCc4cc(O)ccc4[C@H]3CC[C@@]21C`, the Potency entry in assay [1], in [2], in assay [3] and in assay [4] was “inactive” throughout.
As to `CC1=C(/C=C/C(C)=C/C=C/C(C)=C/C(=O)O)C(C)(C)CCC1`, the Potency result in assay [2] and in assay [3] was “inactive” each time. Besides, the result in assay [7], in [5] and in [6] was inactive. For the same compound, the Potency in assay [4] was 19.4 nM (active) and 9.7 nM (active) and 84.1 nM (active).
For `CC1=NN(c2ccccc2)C(=O)C1`, the Potency entry in assay [1], in [2], in assay [3] and in assay [4] was “inactive” in each case.
For the compound `Cn1cnc2c1c(=O)[nH]c(=O)n2C`, the Potency entry in assay [1], in assay [2], in assay [3] and in assay [4] was “inactive” each time. Besides, the result in assay [5] and in [6] was inactive.
For `N[C@@H](Cc1c[nH]c2ccccc12)C(=O)O`, the Potency entry in [1], in [2], in assay [3] and in assay [4] was “inactive” throughout. For the same compound, the compound was called inactive in assay [5] and in assay [6].
As to `O=C1CCCCCN1`, the Potency result in [1], in assay [2], in assay [3] and in assay [4] was “inactive” in each case.
On to `CC(=O)OC/C=C(C)/C=C/C=C(C)/C=C/C1=C(C)CCCC1(C)C`, for which the Potency result in [2] is “inactive”.
Turning to `CCN(CC)CCOC(=O)c1ccc(N)cc1`, the Potency entry in assay [1], in assay [2], in assay [3], in assay [4] and in assay [8] was “inactive” each time. Moreover, the result in [5], in [9], in assay [10] and in [6] was inactive.
As to `CN(C)Cc1cc(CN(C)C)c(O)c(CN(C)C)c1`, the Potency entry in assay [1], in assay [2], in [3] and in assay [4] was “inactive” throughout.
Take `NC(=O)N/N=C/c1ccc([N+](=O)[O-])o1`: in [1], the Potency result is “inactive and 13.8 µM (active)”. For the same compound, the Potency result in [2] and in assay [8] was “inactive” in each case. The compound was classed as inactive in assay [9], in assay [10] and in assay [6].
In the case of `COc1cc2c(c(OC)c1OC)-c1ccc(OC)c(=O)cc1[C@@H](NC(C)=O)CC2`, the outcome in [7], in [5] and in [6] was inactive. Besides, the Potency entry in assay [3] and in assay [4] was “inactive” in each case.
